Reference: PubChem BioAssay AID1845226 (National Center for Advancing Translational Sciences (NCATS), 2023)
Records with an inconclusive call do not appear. Entries that show only a call come without a potency. The source made the active and inactive calls. The call rests on the fitted dose curve; in most records, active means well fitted inhibition curve with a large enough effect; inconclusive means small, poorly fitted or top-dose-only effect; inactive means no such curve, though single readings can be large or run the other way.

Assay: Confirmatory fluorescence-based thiol-reactive (MSTI) qHTS assay for identification of artifact compounds
Settings: MSTI thiol-reactivity probe, 1 h; series mostly up to 39.2 µM
In short: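 Thiol reactivity read as MSTI fluorescence (Ex/Em 525/598 nm) after 1 h at room temperature in PBS pH 7.4 with 2% DMSO, MSTI 4 uM. Data normalised to Acetyl-MSTI and MSTI control wells, 4-parameter Hill fit.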
Potency means the concentration at half of the fitted maximal effect.

Row | SMILES | Potency
1 | Cc1ccc(-c2nc3scc(CCNS(=O)(=O)c4ccc(F)c(C)c4)n3n2)cc1 | inactive
2 | CC/C=C/C/C=C/C/C=C/CCCCCCCC(=O)OCC | inactive
3 | CC(C)C(=O)OC1=CN(Cc2ccccc2)S(=O)(=O)c2ccccc21 | inactive
4 | COC(=O)c1cc(NC(=O)c2ccc3c(c2)NC(=O)c2ccccc2S3)cc(C(=O)OC)c1 | inactive
5 | COc1ccccc1C(CC(=O)Nc1ccc(F)cc1)c1ccccc1 (stereo unspecified) | inactive
6 | CCCCOc1ccc(C2C(=O)N(C3CCCCC3)CC(=O)N2CCCC)cc1 (stereo unspecified) | inactive
7 | COc1ccc(C(=O)O)cc1Nc1nc2ccc(C)cc2n2cnnc12 | inactive
8 | Cc1cc(OC(=O)c2c(C)cc(O)cc2O)cc(O)c1C(=O)O | inactive
9 | COc1ccc(NC(=O)Nc2cccc(-c3noc(C)n3)c2)cc1 | inactive
10 | Ic1ccc(Nc2nc(NCCN3CCOCC3)nc(N3CCOCC3)n2)cc1 | inactive
11 | Cc1ccc(OCCn2c(CCNC(=O)c3c(F)cccc3F)nc3ccccc32)cc1 | inactive
12 | CCCCCCCCCCCCCCCC(=O)N[C@H](CN1CCOCC1)[C@H](O)c1ccccc1 | 12.2 µM (active)
13 | Cc1ccc(NS(=O)(=O)c2cc3c(cc2N2CCC2)NC(=O)CC3)cc1C | inactive
14 | O=C(O)c1c(CNCc2cccc(F)c2)c2ccccc2n1Cc1ccccc1 | inactive
15 | COC(=O)c1ccc2nc(C)cc(Nc3ccc(O)cc3)c2c1 | inactive
16 | CC(=O)O[C@H]1C[C@@H]2CC[C@@H]3[C@H](CC[C@@]4(C)[C@H]3C[C@H](N3CC[N+](C)(C)CC3)[C@@H]4OC(C)=O)[C@@]2(C)C[C@@H]1N1CC[N+](C)(C)CC1 | inactive
